Measured values: PubChem BioAssay (NCATS)
Where “and” joins values, the source holds several entries; their conditions need not be identical. Equal values may be shown once. Records with an inconclusive call do not appear. A call without a number means that no potency is given here. A number with no mark means an inactive call. Calls of active or inactive are those of the source. Calls follow the shape of the dose curve; as a rule, active = well fitted curve in the direction sought with a large enough effect; inconclusive = small, poorly fitted or top-dose-only effect, or another doubt; inactive = no such curve, though single readings can be large; an effect the other way counts as inactive or inconclusive.

Assay: qHTS assay for cell viability of HEK293 cells (AID 743288); also: nearly all actives have a fitted effect of over 50% in size; also: potency is read from the fitted curve at half-maximal effect
Conditions: ATP luminescence (CellTiter-Glo), 18 h; max response: hits give low values
Procedure, shortened: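 Environmental chemicals tested in qHTS format against parental HEK293 cells; 18 h treatment, 37 C; read-out ATP luminescence (CellTiter-Glo), 30 min RT development.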

Row | SMILES | Potency | max response
1 | N=C1N=C(N)c2cc3ccccc3cc21 | 44.7 µM (active) | 
2 | Nc1ccc(O)c([N+](=O)[O-])c1 |  | -18.2% and -13.9%
3 | Nc1ccc(O)c(C(=O)O)c1 |  | -0.669% and -7.83%

Assay: qHTS assay for cell viability of the p53RE-bla HCT-116 cell line (AID 743292); also: nearly all actives have a fitted effect of over 55% in size; also: potency is read from the fitted curve at half-maximal effect
Conditions: p53RE-bla HCT-116 viability, ATP luminescence, 16 h; series mostly up to 95 µM
Procedure, shortened: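 HCT-116 p53RE-bla cells seeded 4,000/well; 5 h at 37 C; compound (DMSO) added; 16 h at 37 C; CellTiter-Glo added, 30 min RT; luminescence read.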

Row | SMILES | Potency
4 | N=C1N=C(N)c2cc3ccccc3cc21 | 50.1 µM (active)
5 | Nc1ccc(O)c([N+](=O)[O-])c1 | inactive
6 | Nc1ccc(O)c(C(=O)O)c1 | inactive

Assay: qHTS assay to identify small molecule inhibitors of chordoma cells - UCH-2 (AID 1259356)
Conditions: UCH-2 chordoma viability, CellTiter-Glo ATP luminescence, 48 h; series mostly up to 46.1 µM

Row | SMILES | Potency
7 | COC(=O)C1=C(C)NC(C)=C(C(=O)OCC(C)C)C1c1ccccc1[N+](=O)[O-] (stereo not drawn) | inactive
8 | CCCCC[C@H](O)/C=C/[C@@H]1[C@@H](C/C=C\CCCC(=O)O)[C@@H](O)C[C@H]1O | inactive
9 | CCCCCC[C@@H](O)C/C=C\CCCCCCCC(=O)O | inactive
10 | CN1CCN(c2cc3c(nn2)Oc2ccccc2N3C)CC1 | inactive
11 | CC[C@H]1OC(=O)[C@H](C)C(=O)[C@H](C)[C@@H](O[C@@H]2O[C@H](C)C[C@H](N(C)C)[C@H]2O)[C@](C)(OC)C[C@@H](C)C(=O)[C@H](C)[C@H]2N(CCCCn3cnc(-c4cccnc4)c3)C(=O)O[C@]12C | inactive
12 | CC(C(=O)O)c1ccc(C(=O)c2ccccc2)s1 (stereo not drawn) | inactive
13 | CC[C@H]1OC(=O)[C@H](C)[C@@H](O[C@H]2C[C@@](C)(OC)[C@@H](O)[C@H](C)O2)[C@H](C)[C@@H](O[C@@H]2O[C@H](C)C[C@H](N(C)C)[C@H]2O)[C@](C)(O)C[C@@H](C)C(=O)[C@H](C)[C@@H](O)[C@]1(C)O | inactive
